APE1 inh-1 – inhibitors of human APE1 endonuclease; P27695; recombinant APE1, TAMRA/BHQ-2 abasic DNA cleavage fluorescence; Potency, µM (doses to about 65.8 µM), inactives show at the highest dose activity change, negative = inhibition, usual class: inhibitors; hit rate 0.35% among 350,000; AID 2517;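 further: plate controls were vehicle for no effect and reference inhibitor for full effect; nearly all actives have a fitted effect of over 55% in size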
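APE1 at 0.75 nM final was preincubated with compound 15 min at room temperature, then 50 nM double-stranded THF abasic-site substrate (5'-TAMRA/3'-BHQ-2) was added. Fluorescence (ex 525/em 598 nm) was read kinetically; third-minus-first read gave activity.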
KAT2A inh – blocks human GCN5L2 histone acetyltransferase | Q92830 | GCN5L2 HAT assay, ThioGlo1 CoA-SH fluorescence | Potency, µM (top dose mostly 58.9 µM), for inactives: at the highest dose activity change, negative = inhibition, most hits filed as inhibitors | hit rate 0.21% among 390,000
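ThioGlo1-coupled HAT assay: 20nM GCN5L2, 70uM acetyl-CoA, 75uM H3(1-25) peptide, pH 7.5. Fluorescence read at 340/540nm at start and after 20 min at room temperature.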
TDP1 block – TDP1 (human) enzyme inhibition; recombinant TDP1, AlphaScreen DNA substrate cleavage; AID 485290; hit rate 0.28% among 350,000; Potency, µM (top dose mostly 130 µM), for the others: top-dose activity change, negative = inhibition, actives largely listed as inhibitors; Q9NUW8; further: nearly all actives have a fitted effect of over 40% in size
Target sequence (Q9NUW8 whole entry, looked up): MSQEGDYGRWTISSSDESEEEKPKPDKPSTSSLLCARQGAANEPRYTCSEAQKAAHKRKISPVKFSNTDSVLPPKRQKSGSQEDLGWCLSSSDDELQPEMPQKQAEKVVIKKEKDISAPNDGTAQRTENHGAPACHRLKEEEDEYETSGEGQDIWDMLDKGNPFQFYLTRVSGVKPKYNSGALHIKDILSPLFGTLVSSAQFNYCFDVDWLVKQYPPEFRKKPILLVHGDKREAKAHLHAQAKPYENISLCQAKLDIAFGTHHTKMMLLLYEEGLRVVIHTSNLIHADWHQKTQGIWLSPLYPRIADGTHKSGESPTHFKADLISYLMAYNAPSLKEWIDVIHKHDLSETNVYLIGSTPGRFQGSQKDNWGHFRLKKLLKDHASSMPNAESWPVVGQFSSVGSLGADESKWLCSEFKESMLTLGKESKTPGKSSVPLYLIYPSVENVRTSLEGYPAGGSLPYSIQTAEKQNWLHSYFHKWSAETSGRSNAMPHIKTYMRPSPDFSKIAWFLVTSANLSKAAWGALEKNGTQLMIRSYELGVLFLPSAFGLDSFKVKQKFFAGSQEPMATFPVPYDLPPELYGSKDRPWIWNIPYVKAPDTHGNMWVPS
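Compounds were preincubated with Tdp1 (1 nM final) for 15 min at room temperature before substrate (15 nM final) started a 5 min reaction; beads (10 ug/ml final) were then added for 10 min before AlphaScreen detection.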
JMJD2E inh – blocks human JMJD2E demethylase activity; JMJD2E catalytic domain, FDH-coupled NADH fluorescence (FDH is formaldehyde dehydrogenase); Potency, µM (series often up to 57.1 µM), for the others: at the top dose activity change, negative = inhibition, most hits filed as inhibitors; AID 2147; B2RXH2; hit rate 1.6% among 230,000; active means well fitted inhibition curve with a large enough effect, not every such curve was filed as active; inconclusive means small, poorly fitted or top-dose-only effect, or another doubt; inactive means no such curve, though single readings can be large or run the other way;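 further: 0% = wells with enzyme and -100% = buffer wells without enzyme; nearly all actives have a fitted effect of over 50% in size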
BLM inh – inhibitors of human Bloom syndrome helicase BLM | P54132 | recombinant BLM DNA unwinding, fluorescence dequenching | Potency, µM (doses to about 56.1 µM), for inactives: at the highest dose activity change, negative = inhibition, usual class: inhibitors | hit rate 0.2% among 350,000 | AID 2528;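 further: plate controls were vehicle for no effect and no enzyme for full effect; nearly all actives have a fitted effect of over 35% in size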
RECQ1 helicase – blocks DNA unwinding by human RECQ1; Potency, µM (top dose mostly 57.3 µM), for inactives: at the top dose activity, negative = inhibition, actives largely listed as inhibitors; hit rate 0.54% among 240,000; RECQ1 DNA unwinding, red fluorescence kinetic read; AID 2549; P46063;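 further: plate controls were vehicle for no effect and no enzyme for full effect; nearly all actives have a fitted effect of over 30% in size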
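50 nM RECQ1T1 preincubated 15 min with compound in Tris pH 8.0 buffer with MgCl2, DTT, Tween-20 and 2.5 ug/ml poly(dI-dC); started with 200 nM TAMRA/BHQ-2 forked duplex and 2 mM ATP. Unwinding read as fluorescence (525/598 nm), two reads 2 h apart.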
APE1 dye cs – DNA dye displacement counter-screen activity; shares compounds with APE1 inh-1; DNA fluorescent dye displacement counterscreen, fluorescence; Potency, µM (series often up to 28.5 µM), for inactives: top-dose activity change, negative = inhibition, actives largely listed as inhibitors; hit rate 7% among 480;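 further: loss of thiazole orange fluorescence as the dye is displaced from duplex DNA; 0% = ThO with dsDNA and no compound and -100% = ThO without dsDNA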
Endo IV inh – counter-screen for APE1 inhibitors: inhibitors of E. coli endonuclease IV; shares compounds with APE1 inh-1; hit rate 4% among 560; E. coli Endo IV, fluorogenic AP-site DNA cleavage; AID 2565; Potency, µM (series often up to 27.1 µM), for inactives: top-dose activity change, negative = inhibition, hits mostly inhibitors;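 further: plate controls were uninhibited enzyme wells for no effect and no enzyme buffer wells for full effect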
APE1 inh-2 – confirmation of inhibitors of human APE1 endonuclease; purified APE1, fluorogenic abasic-site DNA cleavage; Potency, µM (top dose mostly 57.1 µM), for the others: at the top dose activity change, negative = inhibition, hits mostly inhibitors; hit rate 44% among 750; shares compounds with APE1 inh-1; further: nearly all actives have a fitted effect of over 30% in size
APE1 FP – compounds that displace a DNA probe from human APE1; shares compounds with APE1 inh-1; APE1 binding to TAMRA-labelled double-stranded DNA, fluorescence polarization displacement; Potency, µM (doses to about 28.5 µM), for inactives: at the top dose activity, negative = inhibition, most hits filed as inhibitors; hit rate 7% among 480; AID 2573
* = called active by the depositor; i = inactive; u = inconclusive; x = no result shown; ! = not active in a repeat; [ ] = remark or other dose. Shown is part of a subset that was picked to be rich in hits. Unless noted, the call rests on the fitted dose curve; in most records, active means well fitted curve in the direction sought with a large enough effect; inconclusive means small, poorly fitted or top-dose-only effect, or another doubt; inactive means no such curve, though single readings can be large; an effect the other way counts as inactive or inconclusive. Unless noted, on the % scale 0 is the no-effect control and ±100 the full control effect; potency means the concentration at half of the fitted maximal effect.

SMILES	APE1 inh-1	KAT2A inh	TDP1 block	JMJD2E inh	BLM inh	RECQ1 helicase	Endo IV inh	APE1 inh-2	others
CCn1cc(C(=O)O)c(=O)c2cc(F)c(N3CCN(S(=O)(=O)c4ccc(NC(=O)OC)cc4)CC3)cc21	3%	-14%	u	u	-4%	3%	x	-28%
COc1ccc(C(=O)N(Cc2ccccc2)Cc2ccccc2)cc1COc1ccc(NC(C)=O)cc1	x	x	3%	x	x	x	x	x
NS(=O)(=O)c1cc2c(cc1Cl)NCNS2(=O)=O	-3%	-3%	5%	2%	0%	-8%	-3%[57.1 µM]	-17%
Cc1cccc(NC(=S)N/N=C/c2cccc(O)c2)c1C	-3%	-6%	x	7%	-3%	-4%	x	x
CCN1CCc2c(sc(NC(=S)NC(=O)c3cccc(F)c3)c2C(N)=O)C1	x	x	8%	x	x	x	x	x
Cn1cc(P(=O)(c2ccccc2)c2ccccc2)c2ccccc21	x	x	0%	x	x	x	x	x
O=S(=O)(O)c1ccc2c(c1)-c1nc-2nc2[nH]c(nc3nc(nc4[nH]c(n1)c1ccc(S(=O)(=O)O)cc41)-c1ccc(S(=O)(=O)O)cc1-3)c1ccc(S(=O)(=O)O)cc21	0.32µM*	0.63µM*	0.1µM*	x	1.6µM*	0.56µM*	-93%[57.1 µM]	0.05µM*	APE1 dye cs=0.56µM*;APE1 FP=0.14µM*
COc1cccc(C2c3c(ncn(-c4ccccc4C#N)c3=N)Oc3ccc4ccccc4c32)c1 (stereo unspecified)	x	x	3%	x	x	x	x	x
CC1=C(C(=O)OC(C)C)C(c2cccnc2)C2=C(CC(C)(C)CC2=O)N1 (stereo unspecified)	-1%	-4%	6%	u	-8%	-2%	x	x
O=C(O)c1cc2cc(F)ccc2[nH]1	-3%	-2%	89µM*!	u	-2%	1%	x	u
COC(=O)N[C@@H](c1cccc(C)c1)[C@@H](C)[N+](=O)[O-]	6%	x	1%	-2%	-15%	-2%	x	x
CC12C(=O)N(c3cccc4cccnc34)C(=O)C1C1C=CC2C1 (stereo unspecified)	1%	0%	4%	-2%	2%	9%	x	x
COc1ccc2nc(C)cc(SCC(=O)N/N=C/c3ccc(O)c(O)c3)c2c1	u	-4%	8%	5µM*	-13%	u	115%	7.9µM*	APE1 dye cs=u;APE1 FP=3%
Cn1c(=O)c2c(ncn2CCCc2ccccc2)n(C)c1=O	-2%	-3%	9%	8%	-1%	i	x	x
COc1ccc(O)c(-c2nc3ccccc3c(=O)n2Cc2ccccc2)c1	x	x	2%	x	x	x	x	x
CCCN1CNc2c(c(=O)[nH]c(=S)n2CCc2cccc(Cl)c2)C1	x	x	-1%	x	x	x	x	x
Cc1ccc(NC(=O)CSc2nc(NS(=O)(=O)c3ccccc3)cc(=O)[nH]2)cc1	u	-1%[0.501 µM]	28µM*	u	u	u	x	-38%
CC(N=Cc1cccc(O)c1O)c1ccccc1 (stereo unspecified)	14µM*	-16%	u	14µM*	-10%	22µM*	13%	-7%[24.4 µM]	APE1 dye cs=5%;APE1 FP=-3%
N#Cc1nc(Nc2ccccc2)nc(NC2CCCCC2)n1	35µM*	x	7%	x	-15%	-9%	17%[57.1 µM]	-2%	APE1 dye cs=-6%[57.1 µM];APE1 FP=u
CN(C)CCC=C1c2ccccc2C=Cc2ccccc21	2%	-5%	11%[56.1 µM]	-10%	15%	-1%	-12%[57.1 µM]	-13%
O=C(O)CCCN1C(=O)/C(=C/C=C/c2ccco2)SC1=S	u	u	4%	0%	8%	-5%	121%	5µM*	APE1 dye cs=-5%;APE1 FP=u
CCCCCCCCCCCCCC[C@@H](O)[C@@H](O)[C@H](CO)NC(C)=O	-11%	-20%	9%	x	-7%	i	x	x
O[C@@](CCN1CCCCC1)(c1ccccc1)C1CCCCC1	-72%[21 µM]	8%[21.4 µM]	u	2%[25.5 µM]	-2%[21.4 µM]	4%[25.9 µM]	17%	2%[24.4 µM]	APE1 dye cs=-3%;APE1 FP=u
COc1cc([N+](=O)[O-])cc(/C=N/NC(=O)CC#N)c1O	u	-25%	-8%	u	-15%	u	1%	u	APE1 dye cs=-7%;APE1 FP=u
c1cncc(-c2nc(-c3ccco3)cs2)c1	25µM*	-6%	-14%	-29%	-21%	-15%	0%	-10%[24.4 µM]	APE1 dye cs=-10%;APE1 FP=u
SMILES	APE1 inh-1	KAT2A inh	TDP1 block	JMJD2E inh	BLM inh	RECQ1 helicase	Endo IV inh	APE1 inh-2	others
O=C(Nc1ccc2oc(-c3ccncc3)nc2c1)c1ccc(F)cc1	5%	-23%	79µM*	u	-18%	-5%	x	u
CC(C)(C)c1ccc(N2C[C@@H](COc3ccc(C(=O)O)cc3)CC2=O)cc1	-1%	0%	9%	x	2%	6%	x	x
CCOc1cc(/C=C2\C(=O)N(c3ccc(C(N)=O)cc3)N=C2C)ccc1OC(=O)c1cccs1	28µM*	0%	4%	u	-17%	-1%	-10%	-7%[24.4 µM]	APE1 dye cs=u;APE1 FP=-6%
O=C(NCc1nnc(-c2nc3ccccc3[nH]2)o1)C1CCCCC1	x	x	0%	x	x	x	x	x
CCSc1ncc(/C=N/Nc2ccccc2)n1C	1%	3%	8%	2%	-4%	6%	x	x
Cc1ccc(NC(=O)CSc2nc(N)cc(=O)[nH]2)cc1Cl	35µM*	-4%	0%	9%	-4%	-28%	0%	-5%[24.4 µM]	APE1 dye cs=u;APE1 FP=-4%
COc1c(-c2coc3cc4c(cc3c2=O)CC(O)C(C)(C)O4)ccc2c1C=CC(C)(C)O2 (stereo unspecified)	13%	-27%	9%	4%	-19%	-5%	x	x
Cc1nn(C)cc1/C=N/NC(=O)Cn1cncn1	-1%	-5%	x	4%	2%	-3%	x	x
CCN(CC)Cc1cc(O)c(CN(CC)CC)cc1O	6.3µM*	1%	7.9µM*	u	-2%	25µM*	x	u
